Here are results for 53 molecules from ChEMBL document CHEMBL4513216, “Probing the Open Global Health Chemical Diversity Library for Multistage-Active Starting Points for Next-Generation Antimalarials” (ACS Infect Dis, 2020).

About 2,700 (4%) of roughly 68,000 compounds showed an effect of 50% or more. Many of the other results were omitted from the sample, so strong results are more common in it than they were.

This experiment has as its system Plasmodium berghei. The experiment in a line: Screen against P. berghei liver stage (PbLuc), transformed with Luciferase, at 2uM. The settings on record: tested at 2 uM. In kind it is functional, HepG2.
Turning to `O=C(c1ccsc1)N1CCC(Nc2cccnn2)CC1`, the INHIBITION is 2.8%.

For the molecule `Cc1nc(NCCO)cc(C(C)Cn2nc(C)c(C)c2C)n1` (stereo not drawn), the INHIBITION was -16.2%.

Take `CN(Cc1nc(Cc2ccccc2F)no1)CC1Cc2ccccc2O1` (stereo not drawn): the INHIBITION turned out to be 60.9%.

Take `Cc1nc(CNC(=O)CCN2CCN(c3ccccc3)CC2)oc1C`: the INHIBITION was found to be -0.39%.

`CC[C@@H](c1ccccc1)n1c(CCN)n[nH]c1=O`: the INHIBITION is listed as 31.69%.

On to `CNC(=O)[C@H]1C[C@@H]2CN(S(=O)(=O)c3ccccc3)C[C@@H]2N1C(C)=O`, for which the INHIBITION was 5.52%.

With `COc1cccc2c1OCC(CNC(=O)CSc1ccccn1)C2` (stereo not drawn), the INHIBITION came to 33.11%.

In the case of `Cn1cnnc1S(=O)(=O)C1CCN(S(=O)(=O)c2ccccc2F)CC1`, the INHIBITION stood at -8.91%.

`CCn1cnnc1C1CCN(C(=O)COc2ccccc2OC)CC1`: the INHIBITION was -16.51%.

On to `c1ncn(Cc2nnc(C3CCN(CC4CC4)CC3)n2C2CC2)n1`, for which the INHIBITION was found to be 30.96%.

For the molecule `NC(=O)CN1CC2(CCC1=O)CCN(Cc1ccc(Cl)c(F)c1)CC2`, the INHIBITION was determined as 23.63%.

As for `COC(=O)COc1cc(NCc2c(C)noc2C)c(Cl)cc1C`, the INHIBITION was determined as -55.9%.

On to `CN(C)Cc1ccccc1Cn1cncc1-c1cnn(C)c1`, for which the INHIBITION came out at 55.3%.

`Cc1noc(C)c1-c1cncc(C2CCCN2Cc2c[nH]cn2)n1` (stereo not drawn): the INHIBITION is 28.23%.

For the molecule `Cn1nc(C(=O)N2CCOCC2)c2c1CN(CC1CCC1)C2`, the INHIBITION was 36.29%.

Turning to `CNC(=O)C(NC(=O)c1nccn2ccnc12)c1ccc(F)c(F)c1` (stereo not drawn), the INHIBITION is listed as 29.53%.

As for `CCCN1CCCn2c(nc(CNC(=O)c3ccsc3)cc2=O)C1`, the INHIBITION is recorded as -2.19%.

With `c1nc(N2CCCC2Cn2cncn2)c2sccc2n1` (stereo not drawn), the INHIBITION came out at -48.41%.

Regarding `Cc1nc(-c2ccccc2C)n(CC(=O)NC2CCCC2)n1`, the INHIBITION came out at 31.57%.

In the case of `CSCC(=O)N1CCCN(c2ccccc2C)CC1`, the INHIBITION was 2.91%.

As for `COc1cccc(-c2cccc(CN3C[C@H]4CC[C@@H](C3)N(C)C4=O)c2)c1`, the INHIBITION was found to be 56.49%.

Consider `COc1cccc2ccc(CN3CCN(c4cccnc4)CC3)nc12`, for which the INHIBITION came out at -18.81%.

For `CC(Cn1cccn1)NCc1csc2c1CCCC2` (stereo not drawn), the INHIBITION is listed as 49.88%.

For `COCC(=O)N1CCC2(CC1)C(=O)N(Cc1cccnc1)CCN2C`, the INHIBITION is on record as 33.3%.

On to `CN1CCCC(c2nc3c([nH]2)CC(C)(C)CNC3=O)C1` (stereo not drawn), for which the INHIBITION amounted to -3.25%.

Take `CC(=O)Nc1nc(C(=O)N2CCCC(n3cncn3)C2)cs1` (stereo not drawn): the INHIBITION was 72.31%.

Take `CN1CCCN(C(=O)c2cnc(Cc3c(Cl)cccc3Cl)nc2O)CC1`: the INHIBITION was -116.99%.

For the molecule `CC(C)CNc1nccc(-c2cnc3sc(Cl)cn3c2=O)n1`, the INHIBITION was -24.85%.

Turning to `CN(Cc1ccccc1F)Cc1cc2c(cc1Br)OCCO2`, the INHIBITION was 12.68%.

With `Cc1nc(C2CCCN2CC(=O)NCCOc2ccc(F)cc2)no1` (stereo not drawn), the INHIBITION is reported as 20.57%.

As for `CCc1nsc(N2CCCN(C(=O)COc3ccccc3)CC2)n1`, the INHIBITION stood at -26.86%.

Regarding `Cc1cc(N2CCCC2c2cc(Nc3cnccn3)nc(C)n2)ncn1` (stereo not drawn), the INHIBITION was 43.23%.

Turning to `COCc1ncc(CN2CCC3(CCNC(=O)CC3)CC2)cn1`, the INHIBITION came out at 53.55%.

As to `COc1ccc(CN2CCN(C3CCc4ccccc4C3)CC2)cc1O` (stereo not drawn), the INHIBITION came to 59.48%.

For `CCS(=O)(=O)N1C[C@H]2CC[C@](O)(c3ccc(C)cc3)[C@H]2C1`, the INHIBITION is reported as 38.23%.

For `Cc1ncc(CNC2CCCN(Cc3noc(C4CC4)n3)C2)s1` (stereo not drawn), the INHIBITION is 18.46%.

On to `CCOc1ccccc1CCNC(=O)NCC(O)c1cccs1` (stereo not drawn), for which the INHIBITION is -23.79%.

For `CC(=O)NCCNC(=O)c1nc(C2CC2)n(-c2ccccc2Cl)n1`, the INHIBITION was found to be -1.79%.

Take `CN(C)C(=O)[C@@H]1CC[C@@H]2[C@@H](CCN2Cc2nccs2)O1`: the INHIBITION is 6.66%.

As for `Cn1nc(C2CCN(CC(=O)NC3CC3)CC2)n(-c2ccccc2)c1=O`, the INHIBITION is 60.64%.

For `COC(=O)CSc1nnc(CCNC(=O)OC(C)(C)C)o1`, the INHIBITION came out at 25.59%.

Regarding `Cc1nc(CN2CCC(N3CCN(C)C3=O)CC2)no1`, the INHIBITION is recorded as 40.17%.

Take `Cc1nc(C)n(C2CCCN(C(=O)c3ncoc3C(C)C)C2)n1` (stereo not drawn): the INHIBITION worked out at -12.27%.

For the molecule `Cc1nc(CN2C[C@@H]3COC[C@]3(COCC(=O)N(C)C)C2)cs1`, the INHIBITION is 23.09%.

For the molecule `CNc1cc(C2CN(Cc3coc(C)n3)CCO2)nc(C)n1` (stereo not drawn), the INHIBITION came out at -13.51%.

For the molecule `CCN1CCN(C)C2(CCN(C(=O)CC(F)(F)F)CC2)C1=O`, the INHIBITION turned out to be -2.81%.

In the case of `CN1CCN(CCc2ncnn2-c2ccc3c(c2)OCO3)CC1`, the INHIBITION is 65.76%.

For `CCn1c(CN2CCCC2)nnc1C1CCN(Cc2ccncc2)CC1`, the INHIBITION was determined as 54.41%.

Take `CCn1ncc2[nH]c(-c3cc4c(cc3OC)OCO4)nc21`: the INHIBITION is 27.42%.

Turning to `O=C(c1cscn1)N1C[C@H]2CCCC(OCc3cccnc3)[C@H]2C1` (stereo partly drawn), the INHIBITION is given as -16.41%.

Regarding `O=S(=O)(c1ccc(F)cc1)N1CC[C@H]2[C@H]1CCN2c1ncccn1`, the INHIBITION is given as 31.96%.

Regarding `COc1ccc(-c2nc3c([nH]2)CCCNC3=O)cc1OC`, the INHIBITION turned out to be 75.76%.

With `FC(F)Oc1ccc(NCc2nc(C3CC3)no2)c(OC(F)F)c1`, the INHIBITION turned out to be -35.14%.
